Screening data: PubChem, National Center for Advancing Translational Sciences (NCATS)
p53 reactivation – mutant p53 re-activation in reporter cells; actives 0.063% (n = 320,000); Potency, µM (series often up to 92.2 µM), hits mostly activators; H1299 p53-A138V BP100-luciferase reporter, luminescence, 24 h; AID 504706; also: nearly all actives have a fitted effect of over 45% in size
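H1299 (p53-null), stable ts p53-A138V + BP100-Luc; 1000 cells/well, Opti-MEM/10% FBS; cpd 4 pt, 1:5; 24 h, 37 deg C, 5% CO2; detection reagent 10 min RT; luminescence.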
ELG1 DNA repair – inhibitors of ELG1-dependent DNA repair in HEK293T cells | Potency, µM (highest dose often 46.1 µM), hits mostly inhibitors | actives 2.3% (n = 330,000) | HEK293T ELG1-luciferase reporter, luminescence, 16 h; DNA damage induced by 5-fluorouridine; also: nearly all actives have a fitted effect of over 55% in size
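5-Fluorouridine DNA damage + compound/DMSO, 2,000 cells/well, 16 h, 37 °C/5% CO2. ONE-Glo, 30 min RT, luminescence. Readout = decrease in reporter signal.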
RORgamma inh – inhibitors of mouse ROR gamma transcriptional activity; P51450; Drosophila S2 Gal4-RORgamma UAS-luciferase reporter, 20 h; Potency, µM (titrated, usually from 53.6 µM), most hits filed as inhibitors; actives 5.4% (n = 310,000); also: nearly all actives have a fitted effect of over 60% in size
Target sequence (P51450 whole entry, looked up, the tested form may be a part): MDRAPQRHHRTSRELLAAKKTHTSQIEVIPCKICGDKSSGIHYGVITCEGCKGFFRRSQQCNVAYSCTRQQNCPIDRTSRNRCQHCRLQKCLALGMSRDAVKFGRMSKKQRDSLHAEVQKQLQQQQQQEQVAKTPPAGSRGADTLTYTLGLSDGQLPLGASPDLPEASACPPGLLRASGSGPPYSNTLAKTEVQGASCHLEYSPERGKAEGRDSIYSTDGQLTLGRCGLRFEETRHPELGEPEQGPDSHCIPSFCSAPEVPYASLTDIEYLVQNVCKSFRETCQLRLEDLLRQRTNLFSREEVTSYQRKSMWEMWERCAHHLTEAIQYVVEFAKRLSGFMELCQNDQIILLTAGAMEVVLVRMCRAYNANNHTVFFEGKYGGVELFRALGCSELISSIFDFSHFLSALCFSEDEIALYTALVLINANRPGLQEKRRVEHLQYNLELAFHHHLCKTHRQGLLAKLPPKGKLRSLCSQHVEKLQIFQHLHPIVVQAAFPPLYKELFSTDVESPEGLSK
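Using a luciferase readout, inhibitors were identified by reduced reporter activity in Drosophila cells coexpressing a copper-inducible Gal4–ROR gamma fusion and UAS-driven Photinus luciferase, incubated 20 hr after 700 uM copper sulfate.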
BRCA1 expr act – activators of BRCA1 expression. Potency, µM (doses to about 46.1 µM), usual class: activators. MCF7-BRCA1-FFLuc reporter, luminescence, 48 h; response scale: scaled: vehicle 0%, 10 µM genistein 100%. actives 1.1% (n = 380,000); also: nearly all actives have a fitted effect of over 80% in size
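Reporter cells (MCF7, BRCA1 promoter-firefly luciferase) received library compounds across a concentration series for 48 h. End-point luminescence was measured and concentration-effect curves derived after normalization.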
Giardia killer – kills Giardia lamblia | AID 540267 | actives 0.15% (n = 340,000) | Giardia lamblia trophozoite viability | activity change, % at 7.66 µM, hits read low; in the data active = activity change below about -80%; inconclusive = between about -30% and that limit;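 also: parasites exposed to compound for two days anaerobically before the ATP read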
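Media and compound were dispensed first, then trophozoites at 100 cells/well; plates sat 48 hrs at 37 deg C without oxygen before ATP luminescence reagent was added and read after 15-30 min at room temperature.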
Gal4-VP16 FLuc – counter-screen for ROR gamma inhibitors: Gal4-VP16 reporter; Drosophila S2 Gal4-VP16 UAS-luciferase, luminescence, 20 h; AID 2546; Potency, µM (series often up to 53.6 µM), actives largely listed as inhibitors; actives 3.5% (n = 310,000);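 also: Gal4-VP16 expression switched on by copper sulfate through the metallothionein promoter; nearly all actives have a fitted effect of over 50% in size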
Large screens that a line does not name were inactive. Sampled rows, rich in hits. Any-hit rate of the full collection: about 7.6%. Unless noted, calls follow the shape of the dose curve; as a rule, active = well fitted curve in the direction sought with a large enough effect; inconclusive = small, poorly fitted or top-dose-only effect, or another doubt; inactive = no such curve, though single readings can be large; an effect the other way counts as inactive or inconclusive.

CC[n+]1c(C)sc2cc(OC)ccc21	none
O=C1c2ccccc2NC2(CCCC2)N1O	none
CCCCC(=O)Nc1cccc(NC(=S)NC(=O)C(C)C)c1	ELG1 DNA repair inconclusive
Cc1ccc(NC(=O)C2C(c3ccccc3)C2(Cl)Cl)c(C)c1 (stereo not drawn)	none
CC(C)OCCCNC(=O)c1c(N)n(/N=C/c2cccs2)c2nc3ccccc3nc12	none
S=C(Nc1ccc(Cl)cc1)c1nc2ccccc2[nH]1	p53 reactivation inconclusive, ELG1 DNA repair inconclusive, RORgamma inh 11µM, Gal4-VP16 FLuc 20µM
CCOc1ccc(NC(=S)N(CCCN2CCCC2)Cc2cccn2Cc2ccc(Cl)cc2)cc1	RORgamma inh 13µM
COc1ccc(NC(=S)NN(C)C(=S)Nc2ccc(OC)cc2)cc1	ELG1 DNA repair inconclusive, RORgamma inh 7.94µM, Gal4-VP16 FLuc inconclusive
COCCNC(=O)c1cc2nc(-c3ccccc3)cc(C)n2n1	ELG1 DNA repair inconclusive
C=CCNC(=S)N(CC)c1cccc2ccccc12	RORgamma inh 7.1µM, Gal4-VP16 FLuc inconclusive
O=C(Nc1cccc(-c2csc(Nc3ccc(Cl)cc3)n2)c1)c1cccc(C(F)(F)F)c1	ELG1 DNA repair 9.2µM, RORgamma inh inconclusive
COc1cc(/C=C/c2ccc3cccc(O)c3n2)cc(Br)c1OC	p53 reactivation inconclusive, ELG1 DNA repair inconclusive, RORgamma inh 1.3µM, Gal4-VP16 FLuc 5µM
Cc1cc(C(F)(F)F)n2nc(C(=O)O)c(Cl)c2n1	none
CC(=O)N1CCN(c2ccccc2NC(=O)c2cc3ccccc3o2)CC1	ELG1 DNA repair 15µM, RORgamma inh inconclusive
O=C(Nc1nccs1)C1(S(=O)(=O)c2ccc(Cl)cc2)CC1	RORgamma inh 7.08µM, Gal4-VP16 FLuc inconclusive
C=C(C)Cn1c(Sc2nnc(C)s2)nc2c1c(=O)[nH]c(=O)n2C	none
Cc1ccc(C(=O)Nc2ccc3c(c2)OCO3)cc1	ELG1 DNA repair inconclusive, RORgamma inh inconclusive, Giardia killer inconclusive
O=C(NC(=S)NC1CCS(=O)(=O)C1)c1ccccc1 (stereo not drawn)	none
CCCOc1ccc(OCCOCCN2CCc3ccccc3C2)cc1	none
O=C(NCc1ccccn1)c1ccc2ccccc2n1	ELG1 DNA repair inconclusive, RORgamma inh 3.5µM, Gal4-VP16 FLuc 10µM
Cc1cccc(NC(=S)NCCc2ccc3c(c2)OCCO3)c1C	ELG1 DNA repair inconclusive, RORgamma inh 4µM, Gal4-VP16 FLuc inconclusive
Cc1cc(C)nc(NC2=NCCN2C(=O)NC2CCCCC2)n1	none
Cc1ccc(C)c(N2CCN(CCCNC(=O)Cn3cc4c(n3)CCCCC4)CC2)c1	ELG1 DNA repair inconclusive, RORgamma inh 13µM, Gal4-VP16 FLuc 20µM
C[C@H]1CN([C@@H](C)CO)C(=O)c2cccc(NC(=O)Nc3ccc(C(F)(F)F)cc3)c2O[C@@H]1CN(C)C(=O)Nc1ccc(F)cc1	ELG1 DNA repair inconclusive (no result: RORgamma inh, Gal4-VP16 FLuc)
Cn1c(O)c(N=Nc2nc(-c3ccccc3)cs2)c2ccccc21	ELG1 DNA repair inconclusive, RORgamma inh 1.1µM, Gal4-VP16 FLuc inconclusive
COc1cc(OC)c(OC)cc1/C=C1\CC(C)C/C(=C\c2cc(OC)c(OC)cc2OC)C1=O (stereo not drawn)	ELG1 DNA repair 7.3µM
Cc1nc2ccccc2n1CCc1ccccc1	RORgamma inh 11µM
COc1ccccc1Cn1c(/C=C/c2ccccc2)nc2ccccc21	p53 reactivation inconclusive, ELG1 DNA repair inconclusive, RORgamma inh inconclusive, Gal4-VP16 FLuc 22.4µM
COc1cccc(/C=N/NC(=O)c2ccc(-c3ccccc3)cc2)c1O	ELG1 DNA repair inconclusive, RORgamma inh 0.71µM, Gal4-VP16 FLuc 3.2µM
CCCCCSc1nnc(-c2ccccc2NC(C)=O)c(=O)[nH]1	none
Cc1nc2ccccc2c2oc(C(=O)N3CCC(N4CCCCC4)CC3)cc12	none
C/C(=N\NC(=S)NCc1ccccc1)c1cccc(Br)c1	p53 reactivation inconclusive, RORgamma inh inconclusive
Cc1nn(C)c(C)c1C1Nc2ccccc2C(=O)N1O (stereo not drawn)	RORgamma inh inconclusive
COc1ccc(NC(=O)CSc2nnnn2C2CCCC2)c(OC)c1	none
CCOC(=O)c1cnc(-n2nc(C)cc2C)nc1NNc1ncc(-c2ccccc2)cn1	ELG1 DNA repair inconclusive, RORgamma inh 5.6µM, Gal4-VP16 FLuc inconclusive
COc1ccc(/C=N/NC(=S)Nc2cc(S(=O)(=O)N3CCOCC3)ccc2N2CCOCC2)cc1O	ELG1 DNA repair 7.3µM, RORgamma inh inconclusive, Gal4-VP16 FLuc inconclusive
C/C(=N/NC(=O)c1cc(-c2ccccc2)nc2c(Cl)cccc12)c1cccnc1	ELG1 DNA repair inconclusive, RORgamma inh 18µM, Gal4-VP16 FLuc 11µM
Cc1cc([N+](=O)[O-])ccc1NC(=O)/C=C/c1cccs1	p53 reactivation inconclusive, RORgamma inh inconclusive, BRCA1 expr act 5.6µM, Gal4-VP16 FLuc inconclusive
O=C(CN1C(=O)NC2(CCCCC2)C1=O)Nc1ccc2c(c1)OCCCO2	ELG1 DNA repair inconclusive, BRCA1 expr act 5.01µM (no result: p53 reactivation, RORgamma inh, Gal4-VP16 FLuc)
CN1C(=O)C(C)(C)c2cc(S(=O)(=O)N3CCCC(C(=O)NCc4ccc(Cl)cc4)C3)ccc21 (stereo not drawn)	ELG1 DNA repair 15µM (no result: p53 reactivation)
CCc1nc2c(OCCn3cccc3)cccn2c1N(C)C(=O)CC(C)C	none (no result: p53 reactivation, ELG1 DNA repair, RORgamma inh, Giardia killer, Gal4-VP16 FLuc)
C=CCc1cccc(/C=N/NC(=O)c2ccccc2OC)c1O	p53 reactivation inconclusive, ELG1 DNA repair inconclusive, RORgamma inh 0.5µM, Gal4-VP16 FLuc 1.3µM
OC(CNC1CCCC1)COc1ccc(Cl)cc1 (stereo not drawn)	none
